Assay outcomes from PubChem BioAssay.
Sampled rows, rich in hits. Any-hit rate of the full collection: about 3.1%.
Mcl-1 Bim block: inhibitors of Bim peptide binding to Mcl-1, primary screen, biochemical, bead-based flow cytometry, multiplex | Bim peptide-Mcl-1 binding | inhibition, % at 10 µM | 190,000 tested, 0.1% active; in the data active means inhibition above about 40%;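 further: 0% = no compound tracer wells and 100% = peptide blocker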
14-3-3 Bad PPI: inhibitors of 14-3-3 zeta/Bad binding, primary screen, biochemical, TR-FRET, bovine 14-3-3 zeta. 14-3-3 protein zeta/delta (Bos taurus), P63103. TR-FRET 14-3-3zeta/Dy647-pBad peptide displacement, 1 h. inhibition, % at 21.7 µM. 220,000 tested, 0.71% active;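 active means inhibition above about 70%, limit read from the data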;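 further: 0% = full 14-3-3 plus peptide FRET controls and 100% = background without 14-3-3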
Target sequence (P63103 whole entry, looked up): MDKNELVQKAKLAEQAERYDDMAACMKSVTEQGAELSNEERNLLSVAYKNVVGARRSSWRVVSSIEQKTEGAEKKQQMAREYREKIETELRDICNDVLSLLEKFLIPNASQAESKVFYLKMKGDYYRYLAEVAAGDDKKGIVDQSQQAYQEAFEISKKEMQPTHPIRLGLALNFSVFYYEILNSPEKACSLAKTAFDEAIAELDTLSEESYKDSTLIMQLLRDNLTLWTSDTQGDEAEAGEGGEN
p47phox inh: p47phox/p22phox peptide binding inhibitors, primary screen, biochemical, uHTS, NADPH oxidase regulatory subunit | Neutrophil cytosol factor 1 (Homo sapiens), P14598 | fluorescence polarization, 2 h | inhibition, % at 24.7 µM | 220,000 tested, 0.53% active;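 active means inhibition above about 30%, limit read from the data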;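 further: 0% = p47phox with labelled peptide and 100% = labelled peptide alone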
Target sequence (P14598 whole entry, looked up): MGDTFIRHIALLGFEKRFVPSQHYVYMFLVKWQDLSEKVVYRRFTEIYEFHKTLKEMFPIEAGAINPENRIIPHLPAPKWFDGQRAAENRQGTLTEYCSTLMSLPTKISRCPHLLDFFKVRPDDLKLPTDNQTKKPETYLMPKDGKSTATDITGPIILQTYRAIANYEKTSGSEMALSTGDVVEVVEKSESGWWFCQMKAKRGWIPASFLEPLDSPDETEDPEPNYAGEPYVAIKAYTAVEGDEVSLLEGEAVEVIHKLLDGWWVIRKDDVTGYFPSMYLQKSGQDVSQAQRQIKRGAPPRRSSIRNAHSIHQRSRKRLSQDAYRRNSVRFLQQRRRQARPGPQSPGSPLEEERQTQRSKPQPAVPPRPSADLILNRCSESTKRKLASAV
Mcl1 Bid PPI: Mcl-1/Bid binding inhibitors, primary screen, biochemical, TR-FRET, 1536-well; Induced myeloid leukemia cell differentiation protein Mcl-1 (Homo sapiens), Q07820; TR-FRET Mcl-1/Bid-Dy647 peptide binding; inhibition, % at 21.7 µM; 220,000 tested, 0.97% active;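 active means compounds that cut the binding signal by more than half at the single screening dose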;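 further: His-tagged Mcl-1 with europium anti-His antibody binding Bid BH3 peptide; 0% = Mcl-1 plus peptide wells and 100% = peptide-only wells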
Mcl1-Noxa inh: Mcl-1/Noxa binding inhibitors, primary screen, biochemical, TR-FRET, 1536-well. TR-FRET Mcl-1/Noxa peptide binding, 2 h. AID 1022, 2008. inhibition, % at 21.7 µM. 220,000 tested, 1.5% active;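 active means compounds that cut the protein-peptide binding signal by more than 50% relative to plate controls in a single-dose test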;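 further: His-tagged Mcl-1 with rhodamine Noxa BH3 peptide and terbium anti-His antibody; 0% = Mcl-1 plus Noxa peptide wells and 100% = peptide-only wells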
Active calls of the source: *; nt = no result given; [ ] = dose if it differs, or a comment.

SMILES | Mcl-1 Bim block | 14-3-3 Bad PPI | p47phox inh | Mcl1 Bid PPI | Mcl1-Noxa inh
NC(=O)CSc1nnc(-c2ccc3c(c2)OCO3)o1 | 0 | -5 | -2 | -29 | -7
COC(=O)c1ccc(CSc2nc3ccc(S(=O)(=O)N4CCOCC4)cc3[nH]2)cc1 | -7 | 4 | -13 | -9 | -9
C(#Cc1ccccc1)C[N+]1(CC#Cc2ccccc2)CCCC1 | -4 | -15 | -5 | 0 | 2
O=C(O)CCC(=O)N1N=C(c2ccc(Br)cc2)CC1c1cccs1 (stereo not drawn) | -2 | 82* | 6 | -39 | 8
Cc1c(C(=O)Nc2ccc(F)cc2)cn2c(nc3ccccc32)c1C#N | nt | 12 | -14 | -52 | -6
COc1ccc(-c2csc(/C(C#N)=C\c3ccc(OC)c([N+](=O)[O-])c3)n2)cc1 | -5 | -5 | -13 | -6 | 13
C[C@@H](C(=O)N[C@@H](Cc1c[nH]c2ccccc12)C(=O)O)n1nnc2ccccc2c1=O | nt | -4 | -18 | -112 | 3
CCOCCCNC1=C(Cl)C(=O)c2ccccc2C1=O | nt | 6 | 7 | -17 | 64*
NC(=O)CC(NC(=O)Cc1ccc(Br)cc1)c1ccc(NC2CCC2)c([N+](=O)[O-])c1 (stereo not drawn) | nt | 0 | 0 | -50 | 51*
Cc1cccc(-n2cc(-c3ccccc3)c3c(NN4CCOCC4)ncnc32)c1 | 1 | -1 | -5 | -20 | 26
O=C1N/C(=C/c2cccs2)C(=O)N1Cc1ccc(Br)cc1 | -1 | 19 | -1 | 14 | 30
CCN(CC)S(=O)(=O)c1cc(NC(=O)CSc2nnc(-c3cccs3)o2)ccc1C | -14 | -1 | 52* | -14 | 9
Cc1cc(C(=O)OCC(=O)Nc2sc3c(c2C#N)CCC(C)C3)c2ccccc2n1 (stereo not drawn) | 0 | -10 | -21 | 38 | 93*
CC(=O)Nc1ccc(C(=O)/C=C/c2ccco2)cc1 | -5 | 5 | -17 | -8 | 61*
NS(=O)(=O)c1ccc(CCNC(=O)CSc2nc3ccccc3c(=O)n2CCC(=O)N2CCCCC2)cc1 | 1 | -15 | -16 | 11 | 1
Cc1nc2ccccc2c2oc(C(=O)NCc3ccc4c(c3)OCO4)cc12 | 4 | -3 | 121* | 1 | -3
COc1ccc2c(-c3cc4ccc(OCc5ccc(F)cc5)cc4oc3=O)cc(=O)oc2c1 | 0 | 92*[fluorescence artefact?] | 37* | 56* | -2
NS(=O)(=O)c1ccc(-c2ccc(/C=N/Nc3ccc(C(=O)O)cc3)o2)cc1 | nt | 3 | -28 | -83 | 59*
CCCCn1c(NC(=O)c2ccccc2Cl)c(C#N)c2nc3ccccc3nc21 | 0 | 54 | -12 | 19 | -2
COc1ccc(-c2cc(C(F)(F)F)n3nc(N)nc3n2)cc1 | -2 | 12 | -9 | -5 | 24
CC(C)(C)c1ccc(C2CC2C(=O)N/N=C\c2cc3ccccc3nc2Cl)cc1 (stereo not drawn) | 0 | 84*[fluorescence artefact?] | -28 | 18 | -7
Cc1ccc(NC(=O)c2ccc3c(c2)nnn3C)cc1 | -5 | -6 | -1 | -10 | -7
O=C(N/N=C/c1cccnc1)c1cccc(S(=O)(=O)N2CCCC2)c1 | 55* | -5 | 4 | -32 | 1
Cc1nc(Nc2ccc(O)cc2)c2c3c(sc2n1)CCCC3 | nt | 2 | -12 | -13 | 20
CC12CCC(C(=O)N3CCC(Cc4ccccc4)CC3)(C(=O)C1=O)C2(C)C (stereo not drawn) | 2 | -7 | -35 | -28 | 12
SMILES | Mcl-1 Bim block | 14-3-3 Bad PPI | p47phox inh | Mcl1 Bid PPI | Mcl1-Noxa inh
N#Cc1sc2nc(-c3ccccc3)cc(-c3ccco3)c2c1N | 0 | -1 | -10 | 74* | 102*
COc1cc2c(cc1OC)C(c1ccccc1F)OC(=O)C2 (stereo not drawn) | 96* | -5 | -2 | -8 | 10
COc1ccc(C(=O)n2nc(C)c(Br)c2C)cc1 | -4 | 13 | -2 | 16 | 85*
O=C(Cc1coc2cc3c(cc12)CCC3)OCc1cc(=O)n2c(n1)sc1ccccc12 | -3 | 0 | -15 | -16 | 51*
OC1CCCN(Cc2ccc3ccc4cccc5ccc2c3c45)C1 (stereo not drawn) | 0 | -4 | -5 | 4 | -22
c1ccc(C(CN2CCOCC2)c2ccccc2)cc1 | 0 | 84* | 6 | 45 | 13
COc1ccccc1C(=O)NNC(=S)NC(=O)c1sc2ccccc2c1Cl | -10 | -4 | 4 | 20 | 33
Cc1cc(C(=O)CSc2nnc(-c3ccncc3)n2-c2ccccc2)c(C)n1C | 2 | -10 | -18 | 51* | 13
COc1ccc(S(=O)(=O)N2CCN(C(=O)Cc3cccs3)CC2)cc1 | -4 | -3 | 3 | 4 | 10
CC1=C2C(CCS2(=O)=O)CC2(C1)C(=O)OC(C)(C)OC2=O (stereo not drawn) | 66* | -6 | -10 | -11 | 24
Cn1cc(/C=C/C(=O)N2CCCC(C(=O)c3ccc(C(C)(C)C)cc3)C2)cn1 (stereo not drawn) | 0 | -12 | 2 | -16 | 15
Cc1nc2ccc(NC(=O)N3CCCCC3)cc2nc1C | -4 | -6 | -4 | -11 | -4
CC(C)Cc1ccc(/C(=N/O)C(=O)O)s1 | -2 | 3 | 58* | -29 | -3
O=[N+]([O-])c1cc(Br)c(OCc2nnc(-c3ccccc3)o2)c(Br)c1 | -2 | -7 | -10 | -17 | -9
Cc1[nH]n(-c2ncc(-c3ccc(Cl)cc3)s2)c(=O)c1C(c1ccc(Cl)cc1)C(C#N)C#N (stereo not drawn) | 1 | -23 | -28 | 51* | 92*
O=C(NN=C1C2CC3CC1CC(Cl)(C3)C2)c1ccccn1 | -1 | 9 | -6 | 10 | 67*
CCc1nnc(NS(=O)(=O)c2ccc(N=CC3=C(O)CC(C)(C)CC3=O)cc2)s1 | 44* | 64 | -4 | -44 | -7
C/C(=N/N=C1/NC(=O)CC(C(=O)Nc2ccccc2)S1)c1cccs1 (stereo not drawn) | -6 | -7 | -17 | -10 | 21
Cc1cc(C)c2nc(C(F)(F)F)nc(N3CC(C)OC(C)C3)c2c1 (stereo not drawn) | -6 | 23 | 45* | -12 | -7
COc1cccc(C(c2sc3nc(C)nn3c2O)N2CCc3ccccc3C2)c1 (stereo not drawn) | 0 | -7 | 12 | -9 | 52*
COc1ccc(NC(=O)/C(C#N)=C/c2ccc(OCc3ccccc3F)cc2)cc1 | -3 | 10 | 5 | 1 | 17
CC1Cc2ccccc2N1C(=O)CSc1nnc(-c2ccccc2)c(-c2ccccc2)n1 (stereo not drawn) | 0 | -10 | 0 | -22 | -5
C=COC(=O)c1sc2nc(C)cc(C)c2c1N | nt | -10 | -6 | -35 | -2
CC(=O)c1ccc(-n2c(-c3cc(-c4ccco4)[nH]n3)n[nH]c2=S)cc1 | -5 | -9 | -12 | -91 | 63*
CN(C)C=Nc1c(Br)cc(Br)c2nonc12 | -5 | 6 | -117 | -32 | 60*
O=C1CN(C(=O)COC(=O)CNS(=O)(=O)c2ccccc2)c2ccccc2N1 | -2 | -10 | 2 | -30 | 0
